# Hits are enriched below; roughly 9.2% of the tested compounds scored in any of these assays.
# ELG1 repair inh = blocks ELG1-dependent DNA repair in HEK293T cells. HEK293T ELG1-luciferase reporter, luminescence, 16 h; DNA damage induced by 5-fluorouridine. Potency, µM (series often up to 46.1 µM), inactives show at the highest dose activity change, negative = inhibition, actives largely listed as inhibitors. actives 2.3% (n = 330,000). AID 504467; note: % is set by controls: 0 for no effect and ±100 for the full control effect; nearly all actives have a fitted effect of over 55% in size
#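 DMSO vehicle served as the neutral condition. Each well held 2,000 cells given 5-fluorouridine plus compound; after 16 hr at 37 °C/5% CO2, ONE-Glo was added and luciferase measured 30 min later.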
# ELG1 genotox = inducers of genotoxicity in HEK293T ELG1-luciferase cells; HEK293T ELG1-luciferase reporter, luminescence, 16 h; Potency, µM (top dose mostly 46 µM), for inactives: at the highest dose activity change, positive = activation, most hits filed as activators; actives 1.3% (n = 330,000); AID 504466; note: % of control where 0% means no effect; nearly all actives have a fitted effect of over 60% in size
#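 Genotoxicity was scored as increased ELG1-luciferase reporter signal, measured by ONE-Glo luminescence (30 min, room temperature). Compound or vehicle exposure of the HEK293T reporter cells lasted 16 hr at 37°C.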
# NPC1 prom act = NPC1 promoter activation; AID 485313; Huh7 NPC1 promoter luciferase reporter, 24 h; actives 2.4% (n = 320,000); Potency, µM (titrated, usually from 9.22 µM), without a hit: top-dose activation, actives largely listed as activators; note: % of control where 0% means no effect; nearly all actives have a fitted effect of over 60% in size
#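 Stably transfected Huh7 (NPC1 promoter→luciferase), 1500 cells/well in Opti-MEM + 10% FBS, 2 h settle, then compound 24 h at 37 °C. Luminescence after 10 min with Amplite reagent.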
# FLuc modulator = counter-screen for miR-21 project: firefly luciferase inhibitors or activators; P08659; purified FLuc, Km substrates, luminescence inhibition; Potency, µM (highest dose often 57.5 µM), without a hit: at the top dose activity change, negative = inhibition, hits mostly inhibitors; actives 6.9% (n = 360,000); AID 588342;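 note: plate controls were vehicle for no effect and reference inhibitor for full effect; nearly all actives have a fitted effect of over 55% in size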
# Target sequence (P08659 whole entry, looked up): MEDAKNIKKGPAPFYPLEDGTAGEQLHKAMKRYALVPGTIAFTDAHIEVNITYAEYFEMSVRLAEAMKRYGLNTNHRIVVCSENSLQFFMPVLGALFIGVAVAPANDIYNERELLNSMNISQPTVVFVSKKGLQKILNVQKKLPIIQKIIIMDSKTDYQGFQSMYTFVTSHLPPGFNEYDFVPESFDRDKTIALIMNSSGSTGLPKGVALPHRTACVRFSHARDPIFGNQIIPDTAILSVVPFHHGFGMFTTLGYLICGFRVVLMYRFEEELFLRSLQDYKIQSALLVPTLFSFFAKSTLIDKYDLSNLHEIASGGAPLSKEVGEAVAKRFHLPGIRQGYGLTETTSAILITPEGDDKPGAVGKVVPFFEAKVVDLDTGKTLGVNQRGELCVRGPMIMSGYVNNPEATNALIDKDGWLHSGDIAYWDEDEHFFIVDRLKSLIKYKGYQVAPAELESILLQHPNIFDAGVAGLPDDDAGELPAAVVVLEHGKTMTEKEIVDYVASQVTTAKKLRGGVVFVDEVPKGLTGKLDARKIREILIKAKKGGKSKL
#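 Biochemical qHTS of compounds, final roughly 60 µM downward over six points, against 10 nM purified firefly luciferase using Km concentrations of substrates (10 uM D-luciferin, 10 uM ATP) in Tris acetate pH 7.5 buffer; luminescence output.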
# SMN2 splice up = SMN2 splice variant enhancement; HEK293 SMN2-luciferase splicing reporter, luminescence, 30-36 h; Potency, µM (highest dose often 46.1 µM), inactives show at the highest dose activity change, positive = activation, most hits filed as activators; actives 2.8% (n = 210,000); AID 1458; note: % of control where 0% means no effect; nearly all actives have a fitted effect of over 55% in size
#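 HEK293 cells carry an SMN2 […]–luciferase reporter in which exon 7 inclusion puts luciferase in frame. Cells were plated 10-12 h before compound addition, then incubated 30-36 h at 37C. ONE-Glo luminescence was read; sodium butyrate at 4.5 mM final served as control.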
# Rab9 promoter act = activates the Rab9 promoter; Huh7 Rab9 promoter-luciferase reporter, luminescence, 24 h; actives 2.8% (n = 320,000); Potency, µM (top dose mostly 9.22 µM), inactives show at the top dose activation, negative = inhibition, most hits filed as activators; note: % of control where 0% means no effect; nearly all actives have a fitted effect of over 60% in size
#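 Quantitative HTS format; Huh7 Rab9-luciferase reporter cells (1500/well) receive compound 2 h post-plating, incubate 24 h at 37 °C, then get luciferase reagent for 10 min before luminescence reading.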
# Active calls of the source: *; ? = inconclusive; nt = not tested or not shown; [ ] = remark or other dose. Calls come from the whole dose curve; as a rule, active = well fitted curve in the direction sought with a large enough effect; inconclusive = small, poorly fitted or top-dose-only effect, or another doubt; inactive = no such curve, though single readings can be large; an effect the other way counts as inactive or inconclusive. Potency is the fitted concentration of half-maximal effect.
SMILES,ELG1 repair inh,ELG1 genotox,NPC1 prom act,FLuc modulator,SMN2 splice up,Rab9 promoter act
CCOc1ccc(S(=O)(=O)N(C)c2ccc(OCC(=O)N3CCOCC3)cc2)cc1,-16.8%,-2.9%,0.7%,-3.5%,0.0%,1.5%
N#C/C(=C\c1ccc(N2CCOCC2)o1)C(=O)Nc1ccc(O)cc1,?,?,21.8%,5.36µM*,15.8µM*,25.2%
O=C1NC(=O)/C(=C/c2ccc(-c3cccc([N+](=O)[O-])c3)o2)S1,-13.6%,2.0%,11.5%,?,nt,20.8%
COc1ccc(C(=O)N2CCN(C(=O)COc3ccc(Br)cc3)CC2)cc1OC,nt,nt,nt,16.9µM*,5.4%,nt
Cc1csc(=O)n1CC(=O)Nc1nc2ccccc2s1,27.5%,-3.0%,-0.1%,-6.0%,nt,3.3%
O=S(=O)(c1cccc(C(F)(F)F)c1)N1CCCC1c1cccnc1 (stereo not drawn),0.6%,-0.8%,2.6%,-2.2%,nt,-3.8%
Cc1ccc(S(=O)(=O)NCCC(=O)Nc2ccc(S(=O)(=O)NC(C)C)cc2)cc1,-16.6%,0.6%,-0.8%,2.6%,nt,-1.7%
COc1ccccc1CC(=O)Nc1nc(-c2ccc(F)c(F)c2)cs1,14.9%,-14.4%,4.8%,15.1µM*,nt,12.3%
O=C(c1cccc(-c2nnc(-c3ccccc3)o2)c1)N1CCCCCC1,19.0%,?,?,16.9µM*,?,?
Cc1ccc(S(=O)(=O)N(C)C)cc1NC(=O)COC(=O)CCC1CCCCC1,3.3%,2.7%,-1.0%,-4.7%,nt,-3.5%
CC(=O)c1ccc(N=Nc2ccc(N(C)C)cc2)cc1,?,?,0.562µM*,0.301µM*,14.0%,0.398µM*
O=C(Nc1ccc2c(c1)CCC2)c1cccc(F)c1,?,8.2µM*,3.16µM*,5.36µM*,11.2µM*,1.41µM*
CCCn1c(CCC(=O)Nc2cc(Cl)c(OC)cc2OC)nc2cccnc21,nt,nt,nt,1.8%,12.5%,nt
COc1ccc(OC)c(NC(=O)Nc2cccc3ccccc23)c1,-19.7%,6.1%,-1.7%,3.9%,-17.1%,-1.9%
CCOC(=O)c1cc(S(=O)(=O)N2CCN(c3ccc(F)cc3)CC2)[nH]n1,nt,nt,nt,-5.5%,nt,nt
CCSc1ccccc1C(=O)N1CCN(c2nc3ccccc3s2)CC1,nt,nt,nt,-12.6%,nt,nt
COc1ccc(OC)c(N=c2ssnc2Cl)c1,-12.2%,-9.9%,-4.6%,15.1µM*,-4.3%,1.1%
Cc1cc2cc(CNC(=O)Nc3ccccc3)ccc2[nH]1,?,?,?,19µM*,?,?
Cc1ccc(S(=O)(=O)NCCC(=O)Nc2ncccc2O)cc1C,10.5%,0.8%,-1.5%,3.9%,nt,3.2%
CCNC(=O)Nc1nc2ccccc2s1,?,?,3.98µM*,23.9µM*,14.1µM*,?
COc1ccc(N2C(=O)CS/C2=N\C(=S)Nc2ccccc2)cc1,8.2%,2.7%,-1.7%,1.9%,nt,1.0%
Cc1ccc(-n2ncc3c(NC4CCCCC4)ncnc32)cc1C,nt,nt,nt,0.601µM*,nt,nt
Cc1ccc(C(=O)Nc2ccc3c(c2)CCC3)cc1,?,0.184µM*,?,0.379µM*,1.41µM*,0.316µM*
Cc1cc(F)ccc1S(=O)(=O)Nc1ccccc1C(=O)N1CCCC1,22.6%,0.8%,-3.5%,3.5%,nt,-9.5%
C#CCN(C)CCCOc1ccc(Cl)cc1Cl,?,15.7%,?,13.5µM*,14.7%,?
SMILES,ELG1 repair inh,ELG1 genotox,NPC1 prom act,FLuc modulator,SMN2 splice up,Rab9 promoter act
Cc1cc(O)c(C(=O)Nc2cccc(Cl)c2)c(=O)n1C,?,10.3µM*,2.24µM*,3.38µM*,nt,2.51µM*
CCOc1ccc2nc(N3CCC(C(=O)NCCCN4CCOCC4)CC3)sc2c1,?,?,?,8.49µM*,nt,3.55µM*
O=C(Nc1ccccc1)N1CC2(CCN(C(=O)c3cccc(F)c3)CC2)C1,nt,nt,nt,nt,-1.1%,nt
O=S(=O)(c1cc(F)ccc1F)N1CCC2(CC1)OCCO2,?,9.2µM*,3.55µM*,12µM*,nt,3.98µM*
Cc1ccc(NC(=O)CSc2cn(CC(=O)N3CCOCC3)c3ccccc23)cc1Cl,nt,nt,nt,-16.1%,nt,nt
Cc1cc(NC(=O)Nc2cccc(Cl)c2)n(-c2ccccc2)n1,0.2%,-2.5%,0.3%,-0.7%,nt,-0.7%
CSc1ncc(C(=O)N2CCN(c3cccc(C(F)(F)F)c3)CC2)c(C)n1,nt,nt,nt,3.9%,nt,nt
COc1cc(/C=C(\C#N)c2ccccn2)ccc1OCc1ccccc1,?,2.7%,3.0%,?,17.7%,12.4%
COc1ccccc1CC(=O)Nc1cccc(C(=O)Nc2nccs2)c1,16.4µM*,-4.7%,7.8%,?,nt,-5.1%
O=C(Nc1ccc2c(c1)CCC2)c1ccc(F)c(S(=O)(=O)N2CCOCC2)c1,-16.9%,6.1%,28.0%,?,-8.6%[1.84 µM],?
C#CCSc1ncc(-c2ccccc2)cn1,?,11.7%,19.3%,?,2.6%,?
CC1Sc2ccc(S(=O)(=O)N3CCC(C(=O)N(C)Cc4ccccc4)CC3)cc2NC1=O (stereo not drawn),7.3µM*,-10.3%,-1.0%,1.0%,nt,-5.0%
CCC(CC)C(=O)Nc1cccc(C(=O)Nc2nccs2)c1,?,-6.7%,-3.8%,0.0%,-25.1%,-2.2%
